# According to paper PMC7862700, “An all-to-all approach to the identification of sequence-specific readers for epigenetic DNA modifications on cytosine”:
# Experiments:
# Experiment in all cases: DAPPL (digital affinity profiling via proximity ligation, sequencing); 10 mM Tris-HCl pH 7.5, 50 mM NaCl, 1 mM DTT, 4% glycerol, room temperature, 30 min; GST-TFs on glutathione beads, 16-mer random dsDNA library, 0.1% formaldehyde crosslink after washing; high values mean tight binding
# Details in all cases: protein: recombinant; tags: N-terminal GST; dsDNA, one strand shown
# [1] = target: T1, ELK1 (Homo sapiens, UniProt P19419 1-428)
# T1 sequence: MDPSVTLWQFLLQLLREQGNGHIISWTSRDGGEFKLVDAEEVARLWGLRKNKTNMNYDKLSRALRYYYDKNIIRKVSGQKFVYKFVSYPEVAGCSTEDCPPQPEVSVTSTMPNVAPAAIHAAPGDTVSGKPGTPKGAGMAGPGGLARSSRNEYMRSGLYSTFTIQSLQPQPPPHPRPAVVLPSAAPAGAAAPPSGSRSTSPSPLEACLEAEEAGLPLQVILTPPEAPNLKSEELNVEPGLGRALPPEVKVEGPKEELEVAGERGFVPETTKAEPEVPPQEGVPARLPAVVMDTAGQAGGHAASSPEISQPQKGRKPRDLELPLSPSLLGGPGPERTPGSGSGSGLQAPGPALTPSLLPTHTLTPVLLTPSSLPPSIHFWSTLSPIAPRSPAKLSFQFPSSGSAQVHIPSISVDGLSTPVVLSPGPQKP
# Summary of the method: (§1)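 GST fusions of human transcription factors were expressed in yeast and captured with glutathione beads. Once given DNA barcodes and pooled alongside a tag-only sample, they were incubated for 30 min at room temperature with 200 nmole of a random double-stranded 16-mer DNA library in Tris/NaCl/DTT/glycerol buffer, then washed, crosslinked (0.1% formaldehyde), proximity-ligated, PCR-amplified and sequenced on an Illumina NextSeq500. The binding signal of each hexamer is its read frequency for a factor divided by its frequency for the tag-only sample.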
# [2] = target: T2, GABPA (Homo sapiens, UniProt Q06546 1-454)
# T2 sequence: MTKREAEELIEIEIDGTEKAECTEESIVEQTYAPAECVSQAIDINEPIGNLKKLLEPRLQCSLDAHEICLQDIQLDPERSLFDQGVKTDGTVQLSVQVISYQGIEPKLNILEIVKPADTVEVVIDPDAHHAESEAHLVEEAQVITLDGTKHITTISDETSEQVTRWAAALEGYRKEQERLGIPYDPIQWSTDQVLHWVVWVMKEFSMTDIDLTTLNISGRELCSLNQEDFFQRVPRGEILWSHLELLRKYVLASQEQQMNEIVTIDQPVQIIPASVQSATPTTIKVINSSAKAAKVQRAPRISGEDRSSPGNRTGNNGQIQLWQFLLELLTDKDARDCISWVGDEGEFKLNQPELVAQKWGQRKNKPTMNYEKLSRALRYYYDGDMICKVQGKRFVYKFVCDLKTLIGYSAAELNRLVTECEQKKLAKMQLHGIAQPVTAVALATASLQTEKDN
# Summary of the method: as §1
# [3] = target: T3, ERG (Homo sapiens, UniProt P11308 1-479)
# T3 sequence: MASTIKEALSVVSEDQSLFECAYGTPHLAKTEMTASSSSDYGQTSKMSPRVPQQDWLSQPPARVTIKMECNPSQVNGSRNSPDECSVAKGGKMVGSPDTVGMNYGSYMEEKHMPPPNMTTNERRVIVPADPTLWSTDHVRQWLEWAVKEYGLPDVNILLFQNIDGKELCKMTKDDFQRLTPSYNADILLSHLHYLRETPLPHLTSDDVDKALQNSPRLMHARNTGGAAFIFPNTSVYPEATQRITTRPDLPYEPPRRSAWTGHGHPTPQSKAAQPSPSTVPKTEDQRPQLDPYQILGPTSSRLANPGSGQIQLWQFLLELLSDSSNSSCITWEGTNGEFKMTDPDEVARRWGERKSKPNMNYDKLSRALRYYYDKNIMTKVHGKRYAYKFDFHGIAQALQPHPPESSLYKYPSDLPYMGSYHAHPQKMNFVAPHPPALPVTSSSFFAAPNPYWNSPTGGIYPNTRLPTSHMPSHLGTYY
# Summary of the method: as §1
# [4] = target: ELF1 (Homo sapiens, UniProt P32519 1-619)
# Summary of the method: as §1
# [5] = target: T4, EHF (Homo sapiens, UniProt Q9NZC4 1-300)
# T4 sequence: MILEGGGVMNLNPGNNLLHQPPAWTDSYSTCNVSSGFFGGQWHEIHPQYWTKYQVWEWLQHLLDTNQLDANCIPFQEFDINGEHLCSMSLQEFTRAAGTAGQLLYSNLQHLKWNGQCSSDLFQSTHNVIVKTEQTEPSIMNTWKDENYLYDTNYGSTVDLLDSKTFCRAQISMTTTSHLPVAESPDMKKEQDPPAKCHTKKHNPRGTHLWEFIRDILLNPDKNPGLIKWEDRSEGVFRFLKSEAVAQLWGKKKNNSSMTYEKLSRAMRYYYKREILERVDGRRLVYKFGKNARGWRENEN
# Summary of the method: as §1
# [6] = target: SPIB (Homo sapiens, UniProt Q01892 1-262)
# Summary of the method: as §1
# [7] = target: T5, ELK3 (Homo sapiens, UniProt P41970 1-407)
# T5 sequence: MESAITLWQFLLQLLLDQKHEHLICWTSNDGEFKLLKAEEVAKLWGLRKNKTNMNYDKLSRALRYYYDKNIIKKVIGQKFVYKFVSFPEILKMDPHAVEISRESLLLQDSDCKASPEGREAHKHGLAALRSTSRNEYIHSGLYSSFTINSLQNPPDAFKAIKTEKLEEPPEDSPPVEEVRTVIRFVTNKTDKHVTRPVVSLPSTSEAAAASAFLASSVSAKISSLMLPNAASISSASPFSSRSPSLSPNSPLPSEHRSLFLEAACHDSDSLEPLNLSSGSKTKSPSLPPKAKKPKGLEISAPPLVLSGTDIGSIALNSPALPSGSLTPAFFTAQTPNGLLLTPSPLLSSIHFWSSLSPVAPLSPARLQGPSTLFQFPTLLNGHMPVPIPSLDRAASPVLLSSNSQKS
# Summary of the method: as §1
# [8] = target: ETV5 (Homo sapiens, UniProt P41161 1-510)
# Summary of the method: as §1
# [9] = target: T6, SPIC (Homo sapiens, UniProt Q8N5J4 1-248)
# T6 sequence: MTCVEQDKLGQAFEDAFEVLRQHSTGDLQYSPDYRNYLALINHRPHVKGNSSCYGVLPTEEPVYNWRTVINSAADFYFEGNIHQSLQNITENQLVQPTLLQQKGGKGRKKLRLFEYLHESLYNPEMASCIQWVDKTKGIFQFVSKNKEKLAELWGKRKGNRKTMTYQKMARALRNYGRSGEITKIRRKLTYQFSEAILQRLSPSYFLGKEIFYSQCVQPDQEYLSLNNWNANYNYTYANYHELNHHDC
# Summary of the method: as §1
# [10] = target: ELF4 (Homo sapiens, UniProt Q99607 1-663)
# Summary of the method: as §1
# [11] = target: T7, ELK4 (Homo sapiens, UniProt P28324-2 1-405)
# T7 sequence: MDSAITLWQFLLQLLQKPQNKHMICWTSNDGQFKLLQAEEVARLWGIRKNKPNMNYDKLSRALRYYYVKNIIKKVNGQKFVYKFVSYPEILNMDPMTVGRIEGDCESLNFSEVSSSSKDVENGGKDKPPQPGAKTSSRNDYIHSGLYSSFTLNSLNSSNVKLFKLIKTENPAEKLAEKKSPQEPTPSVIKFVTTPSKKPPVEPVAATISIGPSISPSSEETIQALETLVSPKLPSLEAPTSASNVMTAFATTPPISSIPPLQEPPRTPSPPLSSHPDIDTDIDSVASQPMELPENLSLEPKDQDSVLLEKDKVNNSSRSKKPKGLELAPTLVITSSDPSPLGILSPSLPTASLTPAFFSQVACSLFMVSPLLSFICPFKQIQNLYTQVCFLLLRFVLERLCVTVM
# Summary of the method: as §1
# [12] = target: T8, ELF3 (Homo sapiens, UniProt P78545 1-371)
# T8 sequence: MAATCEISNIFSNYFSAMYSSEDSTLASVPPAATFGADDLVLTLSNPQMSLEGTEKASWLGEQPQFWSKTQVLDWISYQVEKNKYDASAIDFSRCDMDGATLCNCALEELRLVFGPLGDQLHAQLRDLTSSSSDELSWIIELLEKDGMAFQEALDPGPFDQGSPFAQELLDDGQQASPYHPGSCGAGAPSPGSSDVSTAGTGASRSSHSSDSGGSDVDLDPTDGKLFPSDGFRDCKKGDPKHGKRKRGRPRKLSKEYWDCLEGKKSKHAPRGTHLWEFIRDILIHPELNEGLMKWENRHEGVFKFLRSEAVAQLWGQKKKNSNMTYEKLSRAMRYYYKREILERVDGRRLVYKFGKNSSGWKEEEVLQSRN
# Summary of the method: as §1
# [13] = target: ETV1 (Homo sapiens, UniProt P50549 1-477)
# Summary of the method: as §1
# [14] = target: T9, ERF (Homo sapiens, UniProt P50548 1-548)
# T9 sequence: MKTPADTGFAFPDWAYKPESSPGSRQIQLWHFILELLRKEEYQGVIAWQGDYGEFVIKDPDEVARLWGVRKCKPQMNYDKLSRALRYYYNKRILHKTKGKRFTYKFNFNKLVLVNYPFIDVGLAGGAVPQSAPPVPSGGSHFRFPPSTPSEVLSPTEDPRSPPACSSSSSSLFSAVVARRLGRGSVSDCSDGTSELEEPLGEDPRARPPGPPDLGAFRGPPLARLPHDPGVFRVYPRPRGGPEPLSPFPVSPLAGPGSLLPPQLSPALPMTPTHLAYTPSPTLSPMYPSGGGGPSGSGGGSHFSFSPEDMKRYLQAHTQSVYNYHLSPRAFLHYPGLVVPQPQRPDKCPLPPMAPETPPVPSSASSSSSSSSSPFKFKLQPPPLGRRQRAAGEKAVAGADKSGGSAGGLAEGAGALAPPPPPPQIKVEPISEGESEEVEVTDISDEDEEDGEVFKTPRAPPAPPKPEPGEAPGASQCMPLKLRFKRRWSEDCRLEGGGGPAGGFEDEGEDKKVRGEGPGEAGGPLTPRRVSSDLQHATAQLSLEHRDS
# Summary of the method: as §1
# [15] = target: T10, ETV3L (Homo sapiens, UniProt Q6ZN32 1-361)
# T10 sequence: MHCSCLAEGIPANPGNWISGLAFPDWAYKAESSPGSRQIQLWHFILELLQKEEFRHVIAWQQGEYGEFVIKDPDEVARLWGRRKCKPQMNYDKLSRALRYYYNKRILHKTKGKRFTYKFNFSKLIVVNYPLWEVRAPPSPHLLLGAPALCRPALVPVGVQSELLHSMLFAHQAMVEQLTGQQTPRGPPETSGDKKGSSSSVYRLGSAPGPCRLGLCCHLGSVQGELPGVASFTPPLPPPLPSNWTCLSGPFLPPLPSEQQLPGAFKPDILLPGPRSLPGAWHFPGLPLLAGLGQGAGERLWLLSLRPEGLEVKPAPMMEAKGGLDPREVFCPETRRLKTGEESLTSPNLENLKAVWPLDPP
# Summary of the method: as §1
# [16] = target: T11, SPDEF (Homo sapiens, UniProt O95238 1-335)
# T11 sequence: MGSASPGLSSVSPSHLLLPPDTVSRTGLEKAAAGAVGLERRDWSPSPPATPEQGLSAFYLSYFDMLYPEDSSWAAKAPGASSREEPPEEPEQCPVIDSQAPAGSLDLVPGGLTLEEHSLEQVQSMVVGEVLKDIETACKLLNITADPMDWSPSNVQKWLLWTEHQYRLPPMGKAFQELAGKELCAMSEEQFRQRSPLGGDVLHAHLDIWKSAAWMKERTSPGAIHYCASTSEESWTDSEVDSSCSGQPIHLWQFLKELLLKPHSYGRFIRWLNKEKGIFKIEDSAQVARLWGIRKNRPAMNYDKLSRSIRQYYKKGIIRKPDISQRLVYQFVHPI
# Summary of the method: as §1
# [17] = target: T12, ETV3 (Homo sapiens, UniProt P41162-2 1-143)
# T12 sequence: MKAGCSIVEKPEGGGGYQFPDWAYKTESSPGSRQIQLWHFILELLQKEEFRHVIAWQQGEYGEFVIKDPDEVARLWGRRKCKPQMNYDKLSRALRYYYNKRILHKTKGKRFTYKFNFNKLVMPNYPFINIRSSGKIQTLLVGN
# Summary of the method: as §1
# [18] = target: ETV6 (Homo sapiens, UniProt P41212 1-452)
# Summary of the method: as §1
# ETV5, sequence (P41161 whole entry): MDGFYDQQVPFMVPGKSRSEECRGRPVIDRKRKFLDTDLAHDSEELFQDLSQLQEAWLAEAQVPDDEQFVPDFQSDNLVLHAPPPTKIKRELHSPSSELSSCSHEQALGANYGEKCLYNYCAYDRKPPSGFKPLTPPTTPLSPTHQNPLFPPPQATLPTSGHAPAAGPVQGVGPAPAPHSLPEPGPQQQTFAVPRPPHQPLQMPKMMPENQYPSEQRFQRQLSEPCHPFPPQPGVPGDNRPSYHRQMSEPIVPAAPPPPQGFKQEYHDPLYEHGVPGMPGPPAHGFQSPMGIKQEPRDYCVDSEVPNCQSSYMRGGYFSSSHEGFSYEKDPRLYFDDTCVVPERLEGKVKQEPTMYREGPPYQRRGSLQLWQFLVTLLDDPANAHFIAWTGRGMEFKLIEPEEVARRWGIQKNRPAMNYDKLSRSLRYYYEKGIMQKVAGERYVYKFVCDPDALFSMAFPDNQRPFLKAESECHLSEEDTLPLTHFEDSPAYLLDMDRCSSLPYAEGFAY
# SPIB, sequence (Q01892 whole entry): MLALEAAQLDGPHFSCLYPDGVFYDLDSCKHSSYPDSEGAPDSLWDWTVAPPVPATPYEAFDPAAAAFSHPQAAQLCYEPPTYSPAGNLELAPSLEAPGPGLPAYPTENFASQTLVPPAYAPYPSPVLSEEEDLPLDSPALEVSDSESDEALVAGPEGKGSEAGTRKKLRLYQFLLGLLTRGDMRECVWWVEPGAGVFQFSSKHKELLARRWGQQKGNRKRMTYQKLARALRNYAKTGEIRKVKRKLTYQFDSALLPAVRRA
# ELF4, sequence (Q99607 whole entry): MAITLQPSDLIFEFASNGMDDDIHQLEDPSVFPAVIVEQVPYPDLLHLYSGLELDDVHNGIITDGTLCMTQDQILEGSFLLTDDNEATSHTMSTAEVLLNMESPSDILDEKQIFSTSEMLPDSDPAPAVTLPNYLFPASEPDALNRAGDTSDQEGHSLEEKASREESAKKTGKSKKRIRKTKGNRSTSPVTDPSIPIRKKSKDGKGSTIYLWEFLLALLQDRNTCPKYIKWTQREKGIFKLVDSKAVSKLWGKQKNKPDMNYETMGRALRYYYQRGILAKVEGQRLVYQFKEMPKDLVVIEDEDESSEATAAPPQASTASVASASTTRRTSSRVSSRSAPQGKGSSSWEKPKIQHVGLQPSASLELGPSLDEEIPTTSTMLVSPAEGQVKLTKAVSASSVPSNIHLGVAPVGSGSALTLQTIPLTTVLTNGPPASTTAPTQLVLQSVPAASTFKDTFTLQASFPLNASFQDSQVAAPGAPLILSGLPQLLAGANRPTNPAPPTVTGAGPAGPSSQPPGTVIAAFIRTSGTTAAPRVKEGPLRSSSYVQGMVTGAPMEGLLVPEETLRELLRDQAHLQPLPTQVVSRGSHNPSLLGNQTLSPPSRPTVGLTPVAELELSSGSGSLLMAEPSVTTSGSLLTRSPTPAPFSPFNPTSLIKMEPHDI
# ETV1, sequence (P50549 whole entry): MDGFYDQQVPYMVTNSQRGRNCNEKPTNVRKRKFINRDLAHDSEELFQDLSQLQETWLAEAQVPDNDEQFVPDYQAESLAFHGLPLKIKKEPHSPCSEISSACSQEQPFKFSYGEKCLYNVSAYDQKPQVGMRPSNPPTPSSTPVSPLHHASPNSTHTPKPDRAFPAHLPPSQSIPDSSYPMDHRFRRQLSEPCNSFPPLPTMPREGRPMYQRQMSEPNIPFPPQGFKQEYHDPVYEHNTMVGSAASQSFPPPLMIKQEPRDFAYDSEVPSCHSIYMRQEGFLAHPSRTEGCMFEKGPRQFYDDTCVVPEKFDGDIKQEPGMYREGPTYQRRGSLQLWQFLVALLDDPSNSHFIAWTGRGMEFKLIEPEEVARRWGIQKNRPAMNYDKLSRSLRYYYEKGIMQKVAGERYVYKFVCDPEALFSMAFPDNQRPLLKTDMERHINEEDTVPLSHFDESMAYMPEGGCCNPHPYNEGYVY
# ETV6, sequence (P41212 whole entry): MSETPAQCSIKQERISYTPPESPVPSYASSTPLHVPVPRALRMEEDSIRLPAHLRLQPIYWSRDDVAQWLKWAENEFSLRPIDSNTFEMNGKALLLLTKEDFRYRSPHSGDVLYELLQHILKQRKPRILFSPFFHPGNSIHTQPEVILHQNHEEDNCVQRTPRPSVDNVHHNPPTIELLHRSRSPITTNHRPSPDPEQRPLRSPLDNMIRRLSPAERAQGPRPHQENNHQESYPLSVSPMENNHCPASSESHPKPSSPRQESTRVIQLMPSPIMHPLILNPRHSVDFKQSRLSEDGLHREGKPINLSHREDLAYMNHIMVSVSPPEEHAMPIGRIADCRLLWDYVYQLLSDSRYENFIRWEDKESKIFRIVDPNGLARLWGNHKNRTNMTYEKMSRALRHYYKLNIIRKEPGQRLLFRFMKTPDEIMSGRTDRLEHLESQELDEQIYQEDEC
# ELF1, sequence (P32519 whole entry): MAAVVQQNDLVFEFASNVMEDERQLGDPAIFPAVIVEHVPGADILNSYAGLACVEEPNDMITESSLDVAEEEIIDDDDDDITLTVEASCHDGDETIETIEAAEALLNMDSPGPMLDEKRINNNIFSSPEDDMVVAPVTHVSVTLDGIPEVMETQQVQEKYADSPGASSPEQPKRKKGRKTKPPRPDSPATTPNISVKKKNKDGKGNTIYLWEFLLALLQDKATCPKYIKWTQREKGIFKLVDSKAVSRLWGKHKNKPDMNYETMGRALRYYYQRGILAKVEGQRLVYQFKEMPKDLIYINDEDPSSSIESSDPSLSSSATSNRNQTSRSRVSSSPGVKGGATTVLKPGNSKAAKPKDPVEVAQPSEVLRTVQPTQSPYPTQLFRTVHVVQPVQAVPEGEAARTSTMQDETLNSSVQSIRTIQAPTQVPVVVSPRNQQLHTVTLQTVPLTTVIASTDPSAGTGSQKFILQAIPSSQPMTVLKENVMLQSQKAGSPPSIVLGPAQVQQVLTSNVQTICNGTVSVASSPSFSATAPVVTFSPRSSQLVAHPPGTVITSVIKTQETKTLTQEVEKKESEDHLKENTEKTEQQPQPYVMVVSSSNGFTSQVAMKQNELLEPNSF
sequence,measurement,setting,value
CGCGCC,binding signal,[1],"1.01 fold enrichment (6-mer frequency, TF over GST control)"
same,binding signal,[2],"1.03 fold enrichment (6-mer frequency, TF over GST control)"
same,binding signal,[3],"1.03 fold enrichment (6-mer frequency, TF over GST control)"
same,binding signal,[4],"1.06 fold enrichment (6-mer frequency, TF over GST control)"
same,binding signal,[5],"1.05 fold enrichment (6-mer frequency, TF over GST control)"
same,binding signal,[6],"1 fold enrichment (6-mer frequency, TF over GST control)"
same,binding signal,[7],"1.05 fold enrichment (6-mer frequency, TF over GST control)"
same,binding signal,[8],"1.11 fold enrichment (6-mer frequency, TF over GST control)"
same,binding signal,[9],"1.23 fold enrichment (6-mer frequency, TF over GST control)"
same,binding signal,[10],"1.05 fold enrichment (6-mer frequency, TF over GST control)"
same,binding signal,[11],"1.15 fold enrichment (6-mer frequency, TF over GST control)"
same,binding signal,[12],"1.05 fold enrichment (6-mer frequency, TF over GST control)"
same,binding signal,[13],"1.14 fold enrichment (6-mer frequency, TF over GST control)"
same,binding signal,[14],"1.1 fold enrichment (6-mer frequency, TF over GST control)"
same,binding signal,[15],"1.05 fold enrichment (6-mer frequency, TF over GST control)"
same,binding signal,[16],"1.03 fold enrichment (6-mer frequency, TF over GST control)"
same,binding signal,[17],"1.09 fold enrichment (6-mer frequency, TF over GST control)"
same,binding signal,[18],"1 fold enrichment (6-mer frequency, TF over GST control)"
